A short description of this assay: M. tuberculosis growth inhibition, HTS (AID 1259417).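 Further: bacteria grown with compound for 5 days at 37 °C.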 The note with it: stronger effect = higher value, concentration not given here.
The mark [1] stands for this setting: M. tuberculosis DsRed fluorescence growth inhibition.
The mark [2] stands for this setting: M. tuberculosis growth inhibition.

Structures are written as SMILES. In all, about 1,100 compounds went through this assay and about 760 (69%) were called active. How the calls were made is not given here. So high a share suggests a set chosen from earlier hits. Some of the results follow.

With `O=C(CSc1nnc(CNc2cccc(Cl)c2)o1)OC1CCCCC1`, the inhibition (in general, the relative decrease from the control value, in per cent) under setting [1] was 68.9% (active) and the inhibition under setting [2] was 81.6%.
For `O=C(c1ccccc1)c1ccc(OCC(O)Cn2cnc3ccccc32)cc1` (stereo not drawn), the inhibition by setting is: under setting [1], -0.545% (inactive); under setting [2], -3.24%.
Turning to `CCc1ccc(-c2ccc(SCC(N)=O)nn2)cc1`, the inhibition is, setting by setting: under setting [1], 20% (active); under setting [2], 41%.
Regarding `CCC(=Cc1sc2ccc(OC)cc2[n+]1CCO)C=C1Sc2ccc(OC)cc2N1CCO`, the inhibition under setting [1] is 9.54% (inactive) and the inhibition under setting [2] was 21%.
For the molecule `Oc1ccc(Br)cc1C1=NNC(c2ccc(F)cc2)C1` (stereo not drawn), the inhibition was 99.5% (active) under setting [1] and 100% under setting [2].
`Cc1cc(C)n(C(=O)c2ccc([N+](=O)[O-])cc2[N+](=O)[O-])n1`: the inhibition was 0.918% (inactive) under setting [1] and -7.93% under setting [2].
For `Cc1cc(Nc2ccccc2)n(-c2nc3ccccc3[nH]2)n1` the same measures were 86.8% (active) and 93.2%.
Consider `Cc1ccc(C(=O)Nc2sc3c(c2C(N)=O)CCC(C(C)(C)C)C3)c(C)c1` (stereo not drawn), for which the inhibition reads like this: under setting [1], -2.03% (inactive); under setting [2], -11.7%.
`CSc1nc2ccc(NC(=O)C3CC(=O)N(Cc4ccccc4)C3)cc2s1` (stereo not drawn): the inhibition by setting is: under setting [1], 10.7% (inactive); under setting [2], 22.1%.
Regarding `Cc1cccc2sc(NC(=O)c3ccc(C(C)(C)C)cc3)nc12`, the inhibition is, setting by setting: under setting [1], 12.6% (inactive); under setting [2], 14.7%.
In the case of `CC(C)CC(=O)NC(c1ccc(Cl)cc1Cl)c1c(O)ccc2ccccc12` (stereo not drawn), the inhibition reads like this: under setting [1], 5.28% (inactive); under setting [2], 21%.
In the same order, the values of `Cc1ccccc1C(=O)Nc1nnc(-c2ccc(Cl)cc2)o1` are 83.5% (active) and 90.7%.
Take `Cc1ccc2nsnc2c1S(=O)(=O)Nc1cccc2cccnc12`: the inhibition runs as follows: under setting [1], 100% (active); under setting [2], 99.4%.
`CCOC(=O)C1CCCN(c2ccc([N+](=O)[O-])c3nonc23)C1` (stereo not drawn): the inhibition is 29.3% (active) under setting [1] and 67.6% under setting [2].
`O=C(Nc1nnc(-c2ccc3c(c2)CCCC3)o1)c1ccccc1Cl`: the inhibition reads like this: under setting [1], -2.21% (inactive); under setting [2], -7.28%.
In the same order, the values of `O=S1(=O)C=C(Sc2nnc(-c3ccncc3)o2)c2ccccc21` are 100% (active) and 101%.
As for `c1ccc(-c2nnc(SCc3nnc(-c4cccs4)o3)o2)cc1`, the inhibition is, setting by setting: under setting [1], -2.64% (inactive); under setting [2], -5.86%.
For the molecule `C=CCOC(=O)COc1ccc2cc(-c3ccccc3)c(=O)oc2c1`, the inhibition was 93.1% (active) under setting [1] and 97% under setting [2].
For `Cc1c(Cl)ccc2sc(N(CCCn3ccnc3)C(=O)C=Cc3cccs3)nc12` the same measures were 99.5% (active) and 99.5%.
For `COC(=O)C(C)Oc1ccc2cc(-c3ccc(OC)cc3)c(=O)oc2c1` (stereo not drawn) the same measures were 66.3% (active) and 96.3%.
In the case of `CC(NS(=O)(=O)c1cccc(Cl)c1)C(=O)Nc1ccc(Br)cc1F` (stereo not drawn), the inhibition was 11.5% (inactive) under setting [1] and 13.5% under setting [2].
On to `CCOC(=O)COc1ccc2c3c(c(=O)oc2c1)CCCCC3`, for which the inhibition was 42.8% (active) under setting [1] and 74.2% under setting [2].
Take `CCN(CC)CCn1c(=N)n(CC(O)COc2ccc(Cl)cc2Cl)c2ccccc21` (stereo not drawn): the inhibition reads like this: under setting [1], 100% (active); under setting [2], 98%.
On to `CC(C)(C)NCCCCOc1ccc(Cl)cc1C(C)(C)C`, for which the inhibition under setting [1] is 59% (active) and the inhibition under setting [2] is 43.9%.
For the molecule `CCC(C)c1ccc(OCCCCn2ccnc2)cc1` (stereo not drawn), the inhibition by setting is: under setting [1], 100% (active); under setting [2], 100%.
As for `Cc1ccc(-c2nnc(NC(=O)c3ccc(Cl)s3)o2)c(C)c1`, the inhibition is 86.1% (active) under setting [1] and 75.4% under setting [2].
On to `CCOC(=O)N1CCN(CCC(=O)c2ccc(Cl)cc2)CC1`, for which the inhibition was 25.5% (active) under setting [1] and 58.7% under setting [2].
Regarding `CC(C)C(=O)Nc1nnc(-c2ccc(Br)cc2)o1`, the inhibition was 23.4% (active) under setting [1] and 38.6% under setting [2].
In the case of `CCCCC(=O)Nc1nnc(-c2ccc3c(c2)CCCC3)o1`, the inhibition by setting is: under setting [1], 25.2% (active); under setting [2], 57.9%.
Take `C=CCn1c(-c2cccs2)nc2ccccc21`: the inhibition reads like this: under setting [1], 97.1% (active); under setting [2], 100%.
In the same order, the values of `Clc1ccc(-c2nnc(SCc3ccon3)o2)c(Cl)c1` are 82.2% (active) and 64.9%.
For `C#CCOCCOCCOCCNc1nc(N2CCN(C(=O)[C@H](Cc3cc4ccccc4[nH]3)n3cc([C@@H](N)CC(C)C)nn3)CC2)nc(N2CCN(C(=O)[C@H](Cc3cc4ccccc4[nH]3)n3cc([C@@H](N)CC(C)C)nn3)CC2)n1` the same measures were 68% (active) and 50.3%.
In the same order, the values of `Cc1cc2ncn(CCOc3ccc(Cl)cc3)c2cc1C` are 88.3% (active) and 95.9%.
`CC(C)(C)c1ccc(C(=O)Nc2nnc(-c3ccco3)o2)cc1`: the inhibition runs as follows: under setting [1], 88.2% (active); under setting [2], 89.7%.
In the case of `O=C(OCC(=O)N1CCCCC1)c1cc2ccccc2cc1O`, the inhibition by setting is: under setting [1], 47.8% (active); under setting [2], 88.2%.
With `COC(=O)COc1ccc(NC(=O)c2cccc(C)c2)cc1`, the inhibition under setting [1] is 68.2% (active) and the inhibition under setting [2] was determined as 87.4%.
On to `CC(=O)c1ccc(NCCC(=O)c2ccco2)cc1`, for which the inhibition was 17.6% (active) under setting [1] and 59.4% under setting [2].
For `COC(=O)CSc1nnc(-c2ccc(OC)cc2OC)o1`, the inhibition runs as follows: under setting [1], 85.8% (active); under setting [2], 94.2%.
In the case of `COC(=O)c1c(NC(=O)c2c(F)c(F)c(F)c(F)c2F)sc2c1CCC2`, the inhibition is, setting by setting: under setting [1], 98.2% (active); under setting [2], 95.8%.
In the same order, the values of `O=C(c1ccco1)N(CCCn1ccnc1)c1nc2ccc(Cl)cc2s1` are 97.8% (active) and 99.1%.
On to `COC(=O)CSc1nc2ccccc2nc1SCC(=O)OC`, for which the inhibition was 11.6% (active) under setting [1] and 37.2% under setting [2].
As for `O=C(Nc1nnc(C2=COCCO2)o1)c1cccc(Cl)c1`, the inhibition is, setting by setting: under setting [1], 12.5% (inactive); under setting [2], 27.2%.
Regarding `CCC(C)NC(=O)c1ccc(NC(=O)C2(c3ccccc3)CCCC2)cc1` (stereo not drawn), the inhibition runs as follows: under setting [1], 31.9% (active); under setting [2], 42.8%.
Consider `CSc1ccc2nc(Nc3nc4ccc(NC(C)=O)cc4s3)sc2c1`, for which the inhibition by setting is: under setting [1], 2.19% (inactive); under setting [2], 1.87%.

(Values after PubChem BioAssay AID1259417 (TB Discovery Research, Infectious Disease Research Institute, 2018).)
